Rows were chosen to be rich in hits. Some 0.84% of all compounds tested hit in one or more screens of this group.
PPARg SRC2 recr = agonists of PPARg-SRC-2 recruitment, primary screen, biochemical, HTS; PPARgamma LBD-SRC-2 recruitment; AID 1032, 2008; Peroxisome proliferator-activated receptor gamma (Homo sapiens), P37231; activation, % at 8 µM; 200,000 compounds, 0.34% hits; in the data active means activation above about 22%;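 further: 0% = vehicle and 100% = reference agonist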
Target sequence (P37231 whole entry, looked up, the tested form may be a part): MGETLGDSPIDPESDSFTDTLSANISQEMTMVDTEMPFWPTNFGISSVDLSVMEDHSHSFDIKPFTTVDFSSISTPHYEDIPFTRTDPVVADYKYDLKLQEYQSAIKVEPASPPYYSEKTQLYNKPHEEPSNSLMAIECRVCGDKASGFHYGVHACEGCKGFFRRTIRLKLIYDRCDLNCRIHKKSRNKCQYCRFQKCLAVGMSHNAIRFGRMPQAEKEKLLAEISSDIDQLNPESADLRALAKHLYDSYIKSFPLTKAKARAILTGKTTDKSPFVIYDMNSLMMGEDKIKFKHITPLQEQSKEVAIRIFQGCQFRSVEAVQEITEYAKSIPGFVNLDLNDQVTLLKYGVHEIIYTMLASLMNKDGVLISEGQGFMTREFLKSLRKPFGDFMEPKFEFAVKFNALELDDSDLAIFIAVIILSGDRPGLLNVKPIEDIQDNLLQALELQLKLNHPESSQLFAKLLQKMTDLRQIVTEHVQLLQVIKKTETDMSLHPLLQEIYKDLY
SRC1 TRFRET art = TR-FRET detection interference compounds, primary screen, artefact control for PPARgamma SRC-1 recruitment agonists, biochemical, TR-FRET emission ratio. 99,000 compounds, 0.34% hits. AID 1051, 2008. TR-FRET detection artefact counter-screen; stronger effect = higher value. TR-FRET ratio at 8 µM; in the data active means TR-FRET ratio above about 2300
PPARg SRC-1 ag = PPARgamma agonists recruiting SRC-1 coactivator, primary screen, biochemical. activation, % at 8 µM. PPARgamma-SRC-1 coactivator recruitment biochemical assay. 200,000 compounds, 0.41% hits. Peroxisome proliferator-activated receptor gamma (Homo sapiens), P37231; in the data active means activation above about 19%;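 further: 0% = DMSO and 100% = reference agonist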
PPARg SRC3 recr = PPARgamma agonists recruiting SRC-3 coactivator, primary screen, biochemical; AID 731, 2007; activation, % at 8 µM; biochemical PPARgamma/SRC-3 coactivator recruitment assay; 200,000 compounds, 0.26% hits; Peroxisome proliferator-activated receptor gamma (Homo sapiens), P37231; in the data active means activation above about 23%;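 further: 0% = DMSO and 100% = reference agonist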
SRC3 TRFRET art = TR-FRET detection interference compounds, artefact control for PPARgamma SRC-3 recruitment agonists, biochemical, TR-FRET ratio; TR-FRET artefact counter-screen, PPARgamma/SRC-3 format; stronger effect = higher value; TR-FRET ratio at 8 µM; 99,000 compounds, 0.39% hits; AID 1048, 2008
TR-FRET SRC-2 ct = TR-FRET signal artefacts, primary screen, artefact control for PPARgamma SRC-2 agonist project, biochemical; TR-FRET artefact counter-screen; stronger effect = higher value; TR-FRET ratio at 8 µM; 200,000 compounds, 0.4% hits; AID 1049, 2008
PPARg SRC2 conf = agonists of PPARgamma SRC-2 coactivator recruitment, confirmation, biochemical, HTS | 790 compounds, 52% hits | biochemical SRC-2 recruitment by PPARgamma | activation, % at 8 µM | AID 1297, 2008 | shares compounds with PPARg SRC3 recr; in the data active means activation above about 22%;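 further: 0% = vehicle alone and 100% = reference agonist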
PPARg SRC1 ag = PPARgamma agonists recruiting SRC-1 coactivator, confirmation, biochemical; 790 compounds, 43% hits; PPARgamma–SRC-1 coactivator recruitment biochemical assay; activation, % at 8 µM; shares compounds with PPARg SRC3 recr; in the data active means activation above about 20%;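 further: 0% = vehicle wells and 100% = reference agonist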
PPARg SRC3 conf = PPARgamma-driven SRC-3 coactivator recruitment agonists, confirmation, biochemical; activation, % at 8 µM; shares compounds with PPARg SRC3 recr; AID 1301, 2008; 790 compounds, 29% hits; biochemical PPARgamma-SRC-3 coactivator recruitment, agonist mode; in the data active means activation above about 24%;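 further: 0% = vehicle wells and 100% = reference agonist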
* marks the source's active call; other numbers are inactive results; . = not tested or not shown. Unless noted, no stated cut-off is given here; in the data, active means TR-FRET ratio above about 2000; inactive means the rest.

SMILES | PPARg SRC2 recr | SRC1 TRFRET art | PPARg SRC-1 ag | PPARg SRC3 recr | SRC3 TRFRET art | TR-FRET SRC-2 ct | PPARg SRC2 conf | PPARg SRC1 ag | PPARg SRC3 conf
C/C(=N\NC(=O)COc1ccc([N+](=O)[O-])cc1)C(C)(C)C | 5 | . | 3 | 18 | . | 1552 | . | . | .
CC(C)c1ccc(NC(=O)c2cccc(Br)c2)cc1 | 11 | 1923 | 6 | -5 | 1486 | 1770 | . | . | .
Cc1ccc2nc(NC(=S)NC(=O)c3ccco3)sc2c1 | 29* | 2516* | 22* | 19 | 2144* | 2308* | 56* | 44* | 37*
Cn1c(O)c(C(C#N)=C2N=c3ccccc3=N2)c2ccccc21 | 14 | . | 22* | 16 | . | 1631 | 7 | 6 | 12
CC[n+]1ccc(/C=C/c2ccc(N(C)C)cc2)c2ccccc21 | 109* | 4146* | 149* | 125* | 4546* | 4436* | 160* | 119* | 105*
O=c1c2c(-c3cccs3)csc2[nH]c(=S)n1-c1ccccc1 | 43* | . | 65* | 82* | . | 2587* | 63* | 48* | 42*
Cc1ccccc1S(=O)(=O)Nc1nc2ccccc2nc1N1CCOCC1 | 27* | . | 26* | 34* | . | 2102* | 43* | 37* | 28*
O=C(/C=C/c1ccccc1)N1CCN(CCN2C(=O)c3cccc4cccc(c34)C2=O)CC1 | -1 | 1699 | 4 | 1 | 1647 | 1515 | . | . | .
O=[N+]([O-])c1cccc(/C=N/NS(=O)(=O)c2ccccc2)c1 | 3 | 1742 | 1 | 0 | 1452 | 1638 | . | . | .
COc1ccc2cc3[n+](cc2c1OC)CCc1cc2c(cc1-3)OCO2 | 25* | 1819 | 13 | -2 | 1328 | 1423 | 7 | 7 | 5
CCCCNC(=O)CCn1c(=O)c2ccccc2n(Cc2ccc(Cl)cc2)c1=O | -8 | 1423 | -4 | 3 | 1622 | 1414 | . | . | .
O=C(CSc1nc2c(c(=O)[nH]1)CCC2)Nc1cccc(Cl)c1 | -5 | . | 5 | -14 | . | 1428 | . | . | .
Cc1nc2ccc3nc(NC(=O)c4ccco4)sc3c2s1 | 11 | . | 23* | 19 | . | 1749 | 8 | 6 | 5
COc1ccccc1/C=C/C(=O)NNC(=O)c1cccs1 | 3 | 1859 | 6 | 4 | 1499 | 1500 | . | . | .
O=C(Nc1ccncc1)c1cncc(Br)c1 | 5 | . | 12 | 19 | . | 1683 | . | . | .
C=CCOc1cccc(C2C(C(=O)c3ccc(C)o3)=C(O)C(=O)N2c2nccs2)c1 (stereo not drawn) | 32* | . | 24* | 23 | . | 2025* | 2 | -1 | 3
Cc1ccsc1/C=C1\SC(N)=NC1=O | 11 | . | 6 | 6 | . | 1449 | . | . | .
CSc1ncccc1C(=O)OCC(=O)c1ccccc1Br | 0 | 1823 | -5 | -2 | 1555 | 1616 | . | . | .
Cc1ccc(-c2csc(N/N=C/c3ccco3)n2)cc1 | 3 | . | -5 | 9 | . | 1751 | . | . | .
O=[N+]([O-])c1cc(Cc2ccccc2)cc(C=Nc2ccc(N3CCOCC3)cc2)c1O | 65* | 3128* | 51* | 39* | 2652* | 2504* | 22 | 17 | 17
CCCCNC(=O)CSc1nc(CCC)nc2ccccc12 | 6 | 2029 | 31* | 31* | 1690 | 1519 | 15 | 24* | 14
COc1ccc2nc(C)cc(SCC(=O)NNC(=O)COc3ccc(C)cc3)c2c1 | 16 | . | 16 | 11 | . | 1879 | . | . | .
O=C1CC(C(=O)Nc2ncccn2)C(c2ccccc2)O1 (stereo not drawn) | 4 | . | -9 | -15 | . | 1527 | . | . | .
Cc1ccc(-c2ccc(C3C(C#N)=C(N)Oc4n[nH]c(C)c43)o2)cc1 (stereo not drawn) | -8 | . | -1 | 14 | . | 1479 | . | . | .
CC1CCN(S(=O)(=O)c2ccc3ncn(CC(=O)N4CCN(C)CC4)c(=O)c3c2)CC1 | 2 | 1858 | 8 | 3 | 1535 | 1684 | . | . | .
SMILES | PPARg SRC2 recr | SRC1 TRFRET art | PPARg SRC-1 ag | PPARg SRC3 recr | SRC3 TRFRET art | TR-FRET SRC-2 ct | PPARg SRC2 conf | PPARg SRC1 ag | PPARg SRC3 conf
CCOC(=O)C1CCN(C(=O)CSc2cc(=O)n(CC)c3ccccc23)CC1 | 53* | . | 44* | 62* | . | 2661* | 40* | 27* | 27*
CCOc1ccc(CCNC(=O)CSc2cc(=O)n(CC)c3ccccc23)cc1OCC | 31* | 2106 | 20* | 15 | 1684 | 2084* | 25* | 18 | 17
COCCN1C(=O)C(O)=C(C(=O)c2cccs2)C1c1ccccc1 (stereo not drawn) | 3 | . | 19* | 14 | . | 1641 | 20 | 12 | 11
COc1ccc(C2(C(=O)NCc3ccco3)CCCC2)cc1OC | -2 | . | 2 | 5 | . | 1617 | . | . | .
CNC(=S)N1N=C(c2ccc(C)cc2)CC1c1ccc(Cl)cc1 (stereo not drawn) | 23* | . | 6 | 14 | . | 2072* | 14 | 7 | 9
Oc1ccc(N=Cc2ccc(-c3cccs3)s2)cc1 | 26* | . | 37* | 24 | . | 1957 | 53* | 46* | 30*
CCn1c(=O)cc(SCC(=O)N2CCC(C)CC2)c2ccccc21 | 79* | . | 77* | 108* | . | 3414* | 44* | 29* | 29*
CCn1c(=O)cc(SCC(=O)Nc2cccnc2)c2ccccc21 | 45* | . | 19* | 27* | . | 2082* | 31* | 20* | 18
O=C1CCCN1CCCNC(=S)Nc1ccc(Nc2ccccc2)cc1 | 14 | 2144 | 24* | 11 | 1767 | 1621 | 9 | 5 | 5
Cc1ccc(C)c(NC(=O)CN(C)C(=O)c2nn(C)c(=O)c3ccccc23)c1 | -1 | 1703 | 2 | 4 | 1467 | 1297 | . | . | .
CC(=O)Oc1ccc(N(C(C)=O)S(=O)(=O)c2ccc(C)c([N+](=O)[O-])c2)cc1 | -4 | 1476 | -14 | -2 | 1383 | 1456 | . | . | .
C(=N\Nc1nc2ccccc2[nH]1)/c1ccncc1 | 11 | 1761 | 16 | 9 | 1586 | 1937 | . | . | .
O=C(Cn1cnc2c(nnn2Cc2ccccc2F)c1=O)N1CCN(c2ccccc2)CC1 | 1 | . | -4 | 2 | . | 1480 | . | . | .
O=C(CCn1ccnc1)Nc1ccc2ccccc2c1 | 7 | 1830 | 9 | 3 | 1479 | 1840 | . | . | .
COc1ccc2[nH]c3c(=S)nc[nH]c3c2c1 | 34* | 2593* | 26* | 23* | 2527* | 2492* | 16 | 8 | 12
